Test results taken from PubChem BioAssay AID485364 (National Center for Advancing Translational Sciences (NCATS), 2010).
Several values for one entry are separate records, joined by “and”; a condition that tells them apart may be missing. Equal values may be shown once. The whole screen tested about 360,000 compounds, of which about 11,000 (3.1%) were called active. Where a call stands in place of a potency, no number is given. About 4% were inconclusive and are not listed. Calls come from the whole dose curve; as a rule, active = well fitted inhibition curve with a large enough effect; inconclusive = small, poorly fitted or top-dose-only effect; inactive = no such curve, though single readings can be large or run the other way. The sample as a whole holds a higher share of actives than the screen did.

The compounds below were run against Schistosoma mansoni thioredoxin glutathione reductase (TGR) (UniProt Q962Y6) (assay: qHTS Assay for the Inhibitors of Schistosoma Mansoni Peroxiredoxins). Details: purified TGR, DTNB reduction, TNB absorbance 405 nm; series mostly up to 114 µM.
Procedure, shortened: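 TGR 20 nM + NADPH 100 uM (dispensed conc.), cpd preinc 15 min RT; start with NADPH (500 uM addition) then DTNB (15 mM addition). Kinetic TNB absorbance, 405 nm filter. Four-parameter Hill fit across titration.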
Note: nearly all actives have a fitted effect of over 60% in size.
Potency is the fitted concentration of half-maximal effect.

Structure (SMILES) | Potency
O=C(NCc1ccco1)C1CCCN(S(=O)(=O)c2ccccc2)C1 (centres undefined) | inactive
CN1C(=O)CC(N2CCN(c3ccccn3)CC2)C1=O (centres undefined) | inactive
O=C(NCc1cccs1)c1ccc(CS(=O)Cc2ccccc2Cl)o1 (centres undefined) | inactive
CCCCn1c(=N)c(S(=O)(=O)c2ccccc2)cc2c(=O)n3cccc(C)c3nc21 | inactive
Cc1ccc(CN2CCCn3nc(C(=O)NCc4ccccc4Cl)cc3C2=O)cc1 | inactive
Cc1cc(NC(=O)C2CCC(CNS(=O)(=O)c3ccc(Br)s3)CC2)ccc1Br (centres undefined) | inactive
O=C(NCC(c1cccnc1)N1CCc2ccccc21)c1cccc(C(F)(F)F)c1 (centres undefined) | inactive
CCn1c2c(c(=O)n3ncc(C(=O)N4CCN(c5ccccc5)CC4)c13)CN(Cc1ccc(OC)cc1)CC2 | inactive
O=C(Nc1cc(C(F)(F)F)ccc1Cl)c1cc2nc(-c3ccc4c(c3)OCO4)cc(C(F)(F)F)n2n1 | inactive
O=C(NC1CCCCC1)C1c2ccccc2C(=O)N1Cc1ccco1 (centres undefined) | 39.8 µM (active)
CCC(=O)Nc1c(C(=O)N2CCN(c3ccc(F)cc3)CC2)oc2ccccc12 | inactive
Cc1ccc(-n2ncc3c(=O)n(Cc4cccc(C(F)(F)F)c4)cnc32)cc1C | inactive
Cc1nnsc1S(=O)(=O)Cc1ccccc1Cl | inactive
Cc1cccc(OP(=O)(Nc2c(C)n(C)n(-c3ccccc3)c2=O)Oc2cccc(C)c2)c1 | inactive
C=C(C)CNC(=S)Nc1ccc(S(=O)(=O)Nc2cnc3ccccc3n2)cc1 | 11.2 µM (active)
COC(=O)c1cccc(N2C(=O)C3C4C=CC(CC4)C3C2=O)c1 (centres undefined) | inactive
CCOC(=O)c1cc(-c2ccccc2)n(CCC(=O)Nc2ccccc2CC)c1C | inactive
CC(C)(C)n1cnnc1Sc1ccc([N+](=O)[O-])cn1 | inactive
C=C(C)Cn1c(SCC(=O)NCc2ccco2)nc2sc3c(c2c1=O)CCC3 | 44.7 µM (active)
COc1ccc(N2CCN(S(=O)(=O)c3ccc4c(c3)NC(=O)C(C)C(=O)N4)CC2)cc1 (centres undefined) | inactive
Cc1cccc(N(Cc2ccccc2)C(=O)c2ccccc2F)c1 | inactive
Cc1cc(/C=C2\SC(=Nc3ccc(N4CCOCC4)cc3)N(C)C2=O)c(C)n1-c1cccnc1 | inactive
COc1ccccc1CCNC(=O)c1cccn1-c1nnc(N2CCCCC2)s1 | inactive
Cc1ccc(Cl)cc1NC(=O)C(C)n1nnc2sc(-c3ccccc3)cc2c1=O (centres undefined) | inactive
O=[N+]([O-])c1cccc(S(=O)(=O)NCc2ccccn2)c1 | inactive

Structure (SMILES) | Potency
CCn1c(CNC(=O)c2ccc(OC)c(OC)c2)nnc1SCC(=O)Nc1ccccc1 | inactive
COc1ccc(CN(C)C(=O)Cc2c[nH]c3ccccc23)c(OC)c1OC | inactive
O=C1c2cccc(OCC(=O)N3N=C(c4cccs4)CC3c3ccc(F)cc3)c2CCN1Cc1ccccc1 (centres undefined) | inactive
CCC(=O)N1CCc2cc(S(=O)(=O)NC(Cc3ccccc3)C(=O)NCc3ccc(C)cc3)ccc21 (centres undefined) | inactive
O=C(NCC#CCSc1nnc(-c2cccc3ccccc23)o1)c1cccs1 | 22.4 µM (active)
Cc1cc(NC(=O)CS(=O)(=O)c2cn(C)c3ccccc23)no1 | 28.2 µM (active)
O=C(Nc1ccccc1-c1ccccc1)c1cccs1 | inactive
Cc1cccc(-c2nc(CS(=O)CC(=O)NC(C)CCc3ccccc3)c(C)o2)c1 (centres undefined) | 15.8 µM (active)
O=C(NCCc1csc(-c2ccc(C(F)(F)F)cc2)n1)C(=O)Nc1ccc(F)c(Cl)c1 | inactive
CCOc1cccc(NC(=O)c2ccc(F)c(S(=O)(=O)N(CC)c3cccc(C)c3)c2)c1 | inactive
C=CCN(CC=C)CCOc1ccccc1[N+](=O)[O-] | inactive
CSc1ccc(CCNC(=O)c2cnn(-c3ccccc3)c2-n2cccc2)cc1 | inactive
CCOC(=O)c1c(C)n(S(=O)(=O)c2ccc(C)cc2C)c2ccc(NS(=O)(=O)c3ccc(C)cc3C)cc12 | inactive
O=C(Cn1c[n+](CC(=O)c2ccc([N+](=O)[O-])cc2)cn1)c1ccc([N+](=O)[O-])cc1 | 10 µM (active) and 44.7 µM (active)
CCOC(=O)c1ccccc1NC(=S)N1CCC(C(N)=O)CC1 | inactive
CCCCN(CCCNC(=O)c1cc(Nc2ccccc2OC)nc2ccccc12)c1ccccc1 | inactive
CCN(CC(=O)NCc1ccc(Cl)cc1)C(=O)c1c(C)noc1C | inactive
CC1CCC2(CC1)N=C(c1ccccc1)C(=O)N2CC(=O)Nc1ccc(F)c(Cl)c1 (centres undefined) | inactive
CC(=O)Nc1cccc(NC(=O)CSc2nccn2Cc2ccc3c(c2)OCO3)c1 | inactive
COc1ccc(NC(=O)c2cc3cc(C)ccc3n2C)cc1 | inactive
CCOC(=O)c1c(NC(=O)CSc2nnc(CN3CCOCC3)n2C)sc2c1CCCC2 | inactive
CCC(C)NC(=O)CCCc1ccccc1 (centres undefined) | inactive
CCc1nn(CC(=O)NCC(C)c2ccccc2)c(=O)c2cc3occc3n12 (centres undefined) | inactive
CC(C)(C)c1ccc(S(=O)(=O)Nc2ccc(O)c(Sc3nc4ccccc4s3)c2)cc1 | inactive
COc1ccc(OCCCn2c(C3CC(=O)N(c4ccc(F)cc4)C3)nc3ccccc32)cc1 (centres undefined) | inactive

Structure (SMILES) | Potency
COc1cc(C(=O)NCCS(=O)(=O)N2CCN(c3ccccc3)CC2)cc(OC)c1OC | inactive
CCOc1ccccc1NC(=O)Cn1c2ncccc2c(=O)n1-c1ccc(C)c(C)c1 | inactive
Cc1cc(=O)[nH]c(N/N=C/c2ccc3c(c2)OCCO3)n1 | 39.8 µM (active)
CCN1CCN(CCCNC(=O)c2cnn(-c3ccc(C)cc3C)c2C2CCN(C(=O)OC(C)(C)C)CC2)CC1 | inactive
CCCCCn1c(=O)[nH]c2cc(C(=O)Nc3ccc(F)cc3)ccc2c1=O | inactive
O=C(CCCn1c(=O)c2cccn2c2cccnc21)NCc1ccc(F)cc1 | inactive
COc1ccc(C2CC(c3ccc(C)cc3)Nc3ncnn32)cc1 (centres undefined) | inactive
Cc1ccc(-c2cc(N)n(Cc3cccc(Cl)c3)n2)cc1 | inactive
COc1ccc(-c2cc(C(F)(F)F)n3nc(-c4ccccc4)cc3n2)cc1OC | inactive
CCC(C)NC(=O)C1c2ccccc2C(=O)N1Cc1ccccc1 (centres undefined) | inactive
COc1ccc(COCC(O)CN2CCC(C(N)=O)CC2)cc1 (centres undefined) | inactive
O=C(NC(=S)Nc1ccc(NC(=O)c2cccs2)cc1)c1ccc([N+](=O)[O-])cc1 | inactive
COc1ccc(CCNC(=O)c2c3c(nc4ccccc24)C(=O)N(C2CCCCC2)C3)cc1OC | inactive
CC(C)(C)c1ccc(C(=O)N2CCC(c3nc(-c4ccc(S(=O)(=O)N5CCCC5)cc4)no3)CC2)cc1 | inactive
COc1cccc(NC(=O)CCNS(=O)(=O)c2ccc3c(c2)oc(=O)n3C)c1 | inactive
Cc1ccc(NC(=O)Nc2sc3nc4n(c(=O)c3c2C)CCC(C)CC4)c(Cl)c1 (centres undefined) | inactive
Cc1cccc(NC(=O)c2ccc(F)c(S(=O)(=O)N(C)C3CCCCC3)c2)c1 | inactive
O=C(NC1(C(F)(F)F)N=C(c2ccccc2)N(C2CCCCC2)C1=O)c1ccccc1F (centres undefined) | inactive
Cc1ccc(OCC(=O)OCc2cc(=O)n3nc(C4CC4)sc3n2)cc1 | inactive
CCn1c(SCC(=O)Nc2cc(C)ccc2C)nnc1-c1cnccn1 | inactive
Cc1cc(SCc2c(F)cccc2Cl)nc(=O)[nH]1 | inactive
O=C(NCC(c1ccco1)S(=O)(=O)c1cccs1)c1ccc(F)cc1 (centres undefined) | 7.08 µM (active)
CN(c1ccccc1)S(=O)(=O)c1ccc(Cl)c(C(=O)OCC(=O)N2CCOCC2)c1 | inactive
COCCCn1c(CCC(=O)O)ccc1-c1ccc(F)cc1 | 44.7 µM (active)
O=C(NC1CCN(Cc2ccccc2)CC1)c1ccc(Cn2c(=O)c3ccccc3n(Cc3cccc(F)c3)c2=O)cc1 | inactive

Structure (SMILES) | Potency
CCCCn1c(CNC(=O)C23CC4CC(CC(C4)C2)C3)nnc1SCC(=O)Nc1ccc(C)cc1 | inactive
COC(=O)CN(c1cccc(C(C)=O)c1)S(C)(=O)=O | 50.1 µM (active)
O=C(Nc1ccccc1Cl)N1CCC(CN2CCCC2)CC1 | inactive
COc1cccc(-c2n[nH]c3c2C(c2cccc(O)c2)N(C)C3=O)c1 (centres undefined) | inactive
CC(=O)c1ccc(NC(=O)CSc2nnc(NC(=O)Nc3ccccc3)s2)cc1 | inactive
Cc1ccc(-c2nnc(SCc3ccccc3C)o2)cc1 | inactive
O=C(CCl)Nc1cccc(CP(=O)(c2ccccc2)c2ccccc2)c1 | 11.2 µM (active)
CCN1C(=O)[C@@H]2[C@@H](c3ccc(-c4ccccc4)cc3)N3CCCC[C@@]3(C(=O)OC)[C@@H]2C1=O | 35.5 µM (active)
COc1ccccc1C1=Nc2cccc3cccc(c23)N1 | inactive
CN(c1ccccc1)S(=O)(=O)c1ccc(Cl)c(C(=O)OCC(=O)NCc2ccco2)c1 | 22.4 µM (active)
Cc1ccc(-c2cc(C(=O)Oc3ccccc3Cl)no2)cc1C | inactive
COc1cccc(N2C(=O)CC(N3CCN(S(=O)(=O)c4ccccc4)CC3)C2=O)c1 (centres undefined) | 39.8 µM (active)
CCn1cc(C(=O)NCc2ccc(C)cc2)c(=O)c2cc(S(=O)(=O)N3CCc4ccccc4C3)ccc21 | inactive
COc1ccc(CNc2nc(-c3ccc(Cl)cc3)nn2C(=O)c2ccccc2)cc1 | inactive
CN(c1ccccc1)S(=O)(=O)c1ccc(Cl)c(C(=O)OCC(N)=O)c1 | inactive
COc1ccccc1N1CCN(C(CNC(=O)C(=O)NCc2ccc(C)cc2)c2cccnc2)CC1 (centres undefined) | inactive
Cc1cc(=O)n(CC(=O)Nc2cccc([N+](=O)[O-])c2)c(-n2nc(C)cc2C)n1 | inactive
CCc1ccc(NC(=O)N2CCN(C(=O)c3nsc4ccccc34)CC2)cc1 | inactive
Cc1ccc(CNC(=O)c2c(O)nc3c(C)cccn3c2=O)cc1 | inactive
COCCCN1C(=O)C(=O)/C(=C(/O)c2ccc(S(=O)(=O)N3CCOCC3)cc2)C1c1ccc(F)cc1 (centres undefined) | inactive
Cc1cc(=O)n2[nH]c(-c3cccc(Cl)c3)cc2n1 | inactive
Cc1cc(C)nc(SCc2nnc(SCC(=O)Nc3ncc(C)s3)n2Cc2ccco2)n1 | inactive
CN(Cc1cccc2ncccc12)C(=O)CC1C(=O)NCCN1Cc1ccc(F)cc1 (centres undefined) | 35.5 µM (active)
O=C(O)CCC(=O)N(Cc1ccco1)c1nc(-c2ccccc2)cs1 | 44.7 µM (active)
